A selection: hits, their analogues and other compounds. The true share with any hit is near 4.1%.
F508del corr: F508del CFTR correction, initial screen, CFBE line, single point; CFBE cells, YFP halide quenching; stimulated with forskolin plus potentiator P3; % fluorescence drop versus neutral controls; AID 720511, 2013; activity (quench increase), % at 7.58 µM; hit rate 0.36% among 350,000;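 active = mean added fluorescence quench of at least 8% versus neutral control, with both replicates also reaching 8%; inconclusive = only one of the mean or replicate conditions met; inactive = mean below 8% and not both replicates reaching 8%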;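 note: cells transiently co-express mutant CFTR-F508del with the halide-sensitive YFP; corrector assay measuring rescue of mutant channel to the surface after 24 h compound exposure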
PglD inh: C. jejuni PglD acetyltransferase inhibitors, primary screen, biochemical, DTNB colorimetric, single point; UDP-N-acetylbacillosamine N-acetyltransferase PglD (Campylobacter jejuni); purified PglD enzyme, DTNB colorimetric CoA detection; inhibition, % at 12.5 µM; hit rate 0.098% among 360,000; in the data active = inhibition above about 16%, passing the limit was not always enough; inconclusive = no clear call, values can overlap the other calls
Env fusion inh: inhibitors of HIV-1 Env-driven cell-cell fusion, primary screen, HeLa-JRFL effector, CEM21 target cells, luciferase; inhibition, % at 12.3 µM; hit rate 1.1% among 360,000; AID 651610, 2012;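 active = mean replicate inhibition score of at least 50 and every replicate individually at or above 50; inconclusive = only one of the two criteria met; inactive = mean below 50 and not all replicates reaching 50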;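 note: 0% = plate neutral controls and 100% = maraviroc near 300 nM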
NSD2 HMT inh: NSD2 histone methyltransferase inhibitors, primary screen, biochemical, AlphaScreen, single concentration, set 2; Histone-lysine N-methyltransferase NSD2 (Homo sapiens), O96028; NSD2 peptide methylation, 120 min; inhibition, % at 12.5 µM; hit rate 0.54% among 310,000; in the data active = inhibition above about 50%
ALR H2O2 inh: inhibitors of human ALR sulfhydryl oxidase, primary screen, biochemical, H2O2 detection, HRP-luminol luminescence, single point; FAD-linked sulfhydryl oxidase ALR (Homo sapiens), P55789; purified ALR, DTT oxidation; inhibition, % (test concentration not listed); hit rate 3.8% among 290,000; AID 485317, 2010;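 active = mean replicate inhibition above about 79%, with every replicate also reaching it, limit read from the data; inconclusive = only one of the two criteria met; inactive = mean below limit and not every replicate reaching it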
Target sequence (P55789 whole entry, looked up): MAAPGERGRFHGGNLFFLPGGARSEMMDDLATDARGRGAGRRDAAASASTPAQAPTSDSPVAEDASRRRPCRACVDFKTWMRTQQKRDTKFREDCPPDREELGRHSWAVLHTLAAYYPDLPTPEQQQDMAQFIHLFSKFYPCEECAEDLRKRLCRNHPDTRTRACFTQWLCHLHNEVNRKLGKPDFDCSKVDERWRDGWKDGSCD
CASP6 VEID inh: human caspase-6 inhibitors, primary screen, biochemical, VEID-R110 fluorescence, single point, set 2 | hit rate 0.53% among 350,000 | purified caspase-6, Z-VEID-R110 cleavage fluorescence | P55212 | inhibition, % at 12.5 µM;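 active = mean inhibition across replicates at least about 35%, with every replicate also reaching that limit, limit read from the data; inconclusive = only one of the two criteria met; inactive = neither criterion met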;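 note: 0% = median of neutral control wells and 100% = no fluorescence left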
Target sequence (P55212 24-179 limits assumed): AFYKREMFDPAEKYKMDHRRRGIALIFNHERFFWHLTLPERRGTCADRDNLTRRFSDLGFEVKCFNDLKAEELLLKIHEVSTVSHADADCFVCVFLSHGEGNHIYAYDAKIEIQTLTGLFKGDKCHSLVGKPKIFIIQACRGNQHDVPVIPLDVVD
Target sequence (P55212 194-293 limits assumed): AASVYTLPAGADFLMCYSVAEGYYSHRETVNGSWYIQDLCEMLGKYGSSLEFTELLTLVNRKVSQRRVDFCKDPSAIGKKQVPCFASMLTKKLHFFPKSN
Numbers without * were called inactive; u = inconclusive; x = not tested or not shown; [ ] = another dose, or the depositor's remark.

SMILES	F508del corr	PglD inh	Env fusion inh	NSD2 HMT inh	ALR H2O2 inh	CASP6 VEID inh
CC[C@H](C)[C@@H]1NC(=O)[C@@H](CC(C)C)NC(=O)[C@H](C(C)C)NC(=O)[C@H]2CSSC[C@H](NC1=O)C(=O)N2	-11	1	69*	x	x	-4
COc1ccc(N2CCc3c(C)nc4c(OC)cc(OC)cc4c32)cc1	11*	x	5	3	-18	0
CC(C)NC(=O)NCC[C@@H]1CC[C@H](NC(=O)CN(C)C)[C@H](CO)O1	-1	-2	4[16.7 µM]	x	x	-4
COc1ccc(/C=C(\CC(=O)O)c2nc3ccccc3s2)cc1O	0	-1	-10	5	92*	6
C[C@@H]1CCCCO[C@H](CN(C)Cc2ccc(C(F)(F)F)cc2)[C@H](C)CN([C@@H](C)CO)C(=O)c2cc(NC(=O)Nc3ccccc3)ccc2O1	-4	-3	40[16.7 µM]	x	x	x
NC(=O)c1sc2nc3c(c(-c4ccco4)c2c1N)CCCC3	-2	2	57*	5	0	9
COc1ccc2c3c([nH]c2c1)[C@@H](CO)N(Cc1nccs1)CC31CCN(Cc2nccs2)CC1	-1	x	x	x	x	x
COc1ccc(S(=O)(=O)Nc2ccc3c(c2)CC(=O)N([C@H](C)CO)C[C@H](C)[C@@H](CN(C)Cc2ccc(C(=O)Nc4ccccc4N)cc2)O3)cc1	-1	x	23[16.7 µM]	x	x	-4
CC1CCCC(NC(=O)COC(=O)CSc2ccc3ccccc3c2)C1C (configuration not stated)	x	x	3	x	99*	4
O=C(NC[C@H]1CC[C@@H]2[C@@H](CN2C(=O)CN2CCOCC2)O1)NC1CCCCC1	-1	x	-31[16.7 µM]	x	x	-2
O=C(C1CCN(c2ccc(N3CCOCC3)nn2)CC1)N1CCc2ccccc2C1	0	2	x	4	-6	56*
Cc1ccc(N/N=C(\C#N)C(=N)N2CCCCCC2)cc1	2	x	-60	-4	2	3
CCOc1cc(/C=N/O)ccc1OS(=O)(=O)c1ccc(C)cc1	x	5	20	-2	36	x
CCSc1nc2c(c(-c3ccc(C)o3)c1C#N)CCCC2	x	x	30	-1	83*	x
C[C@H](CO)N1C[C@H](C)[C@H](CN(C)C(=O)Nc2cccc3ccccc23)Oc2ccc(NC(=O)Nc3ccc(C(F)(F)F)cc3)cc2C1=O	2	-1	56*[16.7 µM]	x	x	x
COc1ccc(C(=O)NCCNc2nc3ccc(C)cc3cc2C#N)cc1OC	x	-9	-22	-3	90*	-1
COc1cc(NCCC(=O)c2cccs2)c(OC)cc1Cl	0	x	0	40	100*	2
COC(=O)c1ccc(NC(=O)c2cccc(Cl)c2)o1	x	-2	-36	-1	93*	x
O=C(NC1CCC1)[C@@H]1[C@@H](CO)[C@@H]2Cn3c(ccc(-c4cncnc4)c3=O)[C@@H]2N1C(=O)NC1CCCC1	0	-1	x	x	x	0
COc1ccc(NC(=O)Nc2ccc3c(c2)C(=O)N([C@H](C)CO)C[C@@H](C)[C@H](CN(C)Cc2ccc(C(F)(F)F)cc2)OCCCC[C@H](C)O3)cc1	14*	-1	35[16.7 µM]	x	x	-1
Cc1ccc(Nc2c(-c3ccc(C)o3)nc3ncccn23)cc1	0	x	-2	14	x	2
O=C(CN1CCOc2ccccc21)NC1CC1	-1	1	-7	x	87*	4
O=S(=O)(NCC(c1ccco1)N1CCc2ccccc21)c1ccccc1 (configuration not stated)	2	x	-4	4	97*	15
O=C(C[C@@H]1C[C@H]2c3cc(NC(=O)C4CCC4)ccc3O[C@H]2[C@H](CO)O1)NCc1cc(F)ccc1F	-1	0	-4[16.7 µM]	x	x	2
CC(/C=C1\SC(=S)N(NC(=O)c2ccc(C)cc2)C1=O)=C\c1ccccc1	x	-5	x	1	-7	x
SMILES	F508del corr	PglD inh	Env fusion inh	NSD2 HMT inh	ALR H2O2 inh	CASP6 VEID inh
C[C@@H]1CN([C@@H](C)CO)C(=O)c2cccc(NC(=O)C3CCCCC3)c2O[C@@H]1CN(C)S(=O)(=O)c1ccc(F)cc1	-2	-1	x	x	x	2
O=C(C[C@@H]1CC[C@H]2[C@@H](COC[C@H](O)CN2Cc2ccc(Cl)cc2)O1)NCc1cccc(F)c1	-2	3	x	x	x	1
CCOc1ccc(OCc2ccc(C(=O)N/N=C(\C)c3ccccn3)cc2)cc1	-2	x	18	-3	-12	0
CC(C)(O)C#Cc1ccc(C(=O)NC2CCCCC2)s1	-1	x	-11	2	97*	0
Cc1cccc(C)c1OCC(O)CN (configuration not stated)	x	-5	x	0	-4	x
COc1cccc(S(=O)(=O)N(C)C[C@@H]2Oc3cc(C4=CCCC4)ccc3S(=O)(=O)N([C@H](C)CO)C[C@H]2C)c1	11*	-4	12[16.7 µM]	x	x	-1
Cc1ccc(C(=O)NCc2ccco2)cc1	-1	-5	-7	1	13	-1
CC1CCN(C(=O)COc2ccc(S(=O)(=O)N3CCCC3)cc2)CC1	-1	1	10	4	x	x
Cc1cccc(-c2ccc([C@H]3[C@@H](CO)N4C(=O)CN(C(=O)Cc5ccccn5)C[C@@H]34)cc2)c1	-4	x	x	x	x	1
CCCNC(=O)N[C@@H]1CC[C@@H](CC(=O)N2CCN(C)CC2)O[C@@H]1CO	3	-3	7[16.7 µM]	x	x	-3
C[C@@H]1CCCCO[C@@H](CN(C)S(=O)(=O)c2cn(C)cn2)[C@H](C)CN([C@H](C)CO)C(=O)c2cc(NC(=O)Nc3ccc(C(F)(F)F)cc3)ccc2O1	8	4	25[16.7 µM]	x	x	x
Cc1ccc(C2c3[nH]c4ccccc4c3C[C@H]3C(=O)N(c4ccccc4C(=O)N4CCC[C@@H]4C(=O)O)C(=O)N23)cc1 (some centres not stated)	0	4	x	x	98*	6
O=C(NC1CCCC1)C(c1ccncc1)N(Cc1cccs1)C(=O)c1csnn1 (configuration not stated)	x	1	x	2	-7	x
CCC(=O)N1CC2(C1)[C@H](c1ccccc1)[C@H](CO)N2C(=O)c1cccnc1	-1	x	x	x	x	0
C[C@H](CO)N1C[C@H](C)[C@H](CN(C)C(=O)Nc2ccccc2)Oc2ncc(C3=CCCCC3)cc2C1=O	0	5	-6[16.7 µM]	x	x	2
COc1ccc(C(=O)CSc2cc(C)nc3nc(C)nn23)cc1OC	x	-3	x	2	98*	x
C[C@H](CO)N1C[C@H](C)[C@@H](CN(C)S(=O)(=O)c2ccccc2)Oc2ccc(NC(=O)NC3CCCCC3)cc2CC1=O	-1	1	x	x	x	2
COc1cc(Br)cc(CN2CCN(C/C=C/c3ccccc3)CC2)c1O	-1	4	x	-2	9	38*
O=C(C[C@@H]1CC[C@@H]2[C@H](COC[C@H](O)CN2S(=O)(=O)c2ccccc2)O1)N1CCOCC1	0	2	8[16.7 µM]	x	x	1
